Test results: the supplement of paper PMC3334620
In all, about 33,000 sequences were measured (“E-score (-0.5 to 0.5)”: median about -0.041, highest 2% from about 0.37 on). The sample as a whole holds a higher share of the highest values than the screen did.

The sequences below were run against T1, Ecm22 (UniProt Q05958) (assay: PBM E-score (8-mer binding enrichment) (E-score (-0.5 to 0.5)); higher = stronger / more preferred TF binding). Conditions: protein concentration: 200 nM; construct: GST-full length.
T1 sequence: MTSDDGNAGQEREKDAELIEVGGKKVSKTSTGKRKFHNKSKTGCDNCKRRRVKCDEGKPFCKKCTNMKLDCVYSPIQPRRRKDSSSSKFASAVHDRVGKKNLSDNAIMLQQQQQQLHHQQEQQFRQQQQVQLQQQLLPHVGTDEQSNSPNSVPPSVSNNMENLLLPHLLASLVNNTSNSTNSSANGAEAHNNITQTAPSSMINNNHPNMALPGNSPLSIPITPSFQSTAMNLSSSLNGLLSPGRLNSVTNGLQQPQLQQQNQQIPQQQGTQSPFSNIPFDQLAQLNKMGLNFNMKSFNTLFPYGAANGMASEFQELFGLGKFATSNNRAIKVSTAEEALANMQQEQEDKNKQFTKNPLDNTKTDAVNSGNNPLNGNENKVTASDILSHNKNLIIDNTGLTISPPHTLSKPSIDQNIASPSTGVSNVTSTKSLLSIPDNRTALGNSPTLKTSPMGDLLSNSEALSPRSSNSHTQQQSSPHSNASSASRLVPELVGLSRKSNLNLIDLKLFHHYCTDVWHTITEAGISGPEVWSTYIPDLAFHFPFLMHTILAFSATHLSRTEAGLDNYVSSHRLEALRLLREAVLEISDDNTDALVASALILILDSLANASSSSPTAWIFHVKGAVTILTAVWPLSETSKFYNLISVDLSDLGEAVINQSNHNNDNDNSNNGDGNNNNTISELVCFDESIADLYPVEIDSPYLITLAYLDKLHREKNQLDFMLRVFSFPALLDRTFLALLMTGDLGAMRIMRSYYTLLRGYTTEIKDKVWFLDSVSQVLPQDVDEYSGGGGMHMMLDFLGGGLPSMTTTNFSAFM
Procedure, shortened: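 Masliner-normalised scans of fluorescent anti-GST signal were the basis for scoring. That signal came from GST-tagged yeast transcription factors applied at about 100-200 nM to double-stranded universal all-10-mer Agilent arrays on fresh or once-stripped slides. Each ungapped eight-base word, pooled with its reverse complement, received an E-score from the Universal PBM Analysis Suite.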

Sequence | PBM E-score
CTCCACAG | -0.248
CTTCGTCC | -0.243
CCCCTAGC | -0.254
GTACGAGA | 0.482
TACTCACA | -0.0537
CCGTTTAG | 0.433
CATCGTAC | 0.458
ATACGGAA | 0.374
GGTCGTAC | 0.482
AACGAACG | 0.437
GGTACTAC | 0.0611
TCTCGTCA | 0.0737
AATACGTA | 0.228
GGAACGAC | 0.491
CGAACGCG | 0.198
AGTTTGCC | -0.117
TTCGTAAA | 0.456
CGAGCACA | 0.225
ACGGGGGA | 0.16
CAGCCTCA | -0.00094
AGTACTAT | 0.0505
AAGAAAAC | 0.0702
CTCGTTAA | 0.437
CGCCACTC | -0.016
TTCGAGAA | 0.149

Sequence | PBM E-score
ACCGTACC | 0.416
AATCGAGG | 0.0537
CATACAAA | -0.0105
ACGTATAT | 0.371
AACGATGC | 0.348
CAGGACCG | -0.0291
CATAAACA | -0.0236
ACTCGGCT | 0.112
CGCGGTAA | 0.191
AGTGCTGG | -0.152
AACAGTTA | -0.1
ACCCGTAG | -0.142
GCTAACGA | 0.281
CAACGAGC | 0.336
CACGATGC | 0.136
GCGTGGGA | 0.0285
ACACGGGC | -0.0743
CGTACATC | 0.353
CCTCGTCG | 0.218
ATCGGGCA | -0.122
CACGAGAC | 0.0819
ACAACGAC | 0.295
TTACGCAA | 0.115
AAAGAGGT | -0.244
GCTTCGGA | 0.121

Sequence | PBM E-score
ACGGTTAC | 0.255
GCGTACGC | 0.178
CTCGGCAA | 0.106
CGAACGTA | 0.214
CCCTCAAA | -0.157
AGCGGGTG | -0.186
ACGCATCA | 0.0479
CTTCTGTC | -0.199
ATCGTAAG | 0.308
GACGTAGA | -0.0256
GCCCGTAC | 0.396
GATATAAC | 0.156
CGGACGAG | -0.0963
ACCGTAGG | -0.172
CTACGGCC | 0.018
ACAGTTCC | -0.0566
CGTTAAAC | 0.392
CCGTATGA | 0.396
CGGGTACA | 0.157
ACGGGAGA | 0.0694
GCCTAGCA | -0.213
CCAGGTCC | -0.192
ATCGTTTC | 0.365
GCGTACGA | 0.448
AGGTATAT | -0.117

Sequence | PBM E-score
AGAACGGA | 0.0615
ATCAACCA | -0.154
TAATACCA | 0.0168
GATCCCGC | 0.0461
CTTCGTCA | 0.117
AAACGACG | 0.465
GGCAGGGA | -0.148
CCTAGCCC | -0.222
ACATCGTG | 0.0443
CTGGCGAC | -0.209
AGAACGTG | -0.0515
CGTATGGA | 0.383
GTAAACTA | 0.188
CTTACGAC | 0.394
TCTGGGAA | 0.00899
CCGAACCG | 0.12
GTCGTTAA | 0.427
AGCGTATA | 0.366
CAGTACGC | 0.06
ATGACGGG | -0.125
AACGATAT | 0.408
AGTATGGA | -0.115
AAGATACA | -0.046
TCTCCTAA | -0.203
ACCGTTCG | 0.229

Sequence | PBM E-score
CCGTATAG | 0.465
CACGATGG | 0.0647
GCCGTACA | 0.371
ATGCACCA | -0.108
CCGGAACA | -0.0629
GTGGAACA | 0.0214
AACGAAGC | 0.437
ATCTTTTC | -0.0858
CCCTTCCC | -0.234
CCGACCGA | 0.203
GGAGCGAC | 0.339
ACAGAAGC | -0.0614
CCCCCGAG | -0.231
CGAAAATC | 0.162
AAAAAGGG | -0.092
AGTACGAT | 0.407
CGCAACAA | 0.0504
CCATCTCG | 0.105
CATTGTCG | 0.0896
AATATACA | 0.104
TGTTCTAA | -0.023
GAACGACA | 0.456
CTATACGC | 0.403
GCAAACAA | 0.0626
AAGAACGG | 0.243

Sequence | PBM E-score
GAGAGACC | -0.21
ACGCTCAA | 0.0449
ACAAACGG | 0.226
ATTGTACG | 0.431
ACCGACCT | 0.0975
CAAAACGA | 0.278
GCAGGGGC | -0.243
GGCATTAC | -0.132
CGCGTTTC | 0.0578
AACGTTCG | 0.217
CGATTCGC | 0.221
ACATGGGG | -0.282
AGTTCTTG | -0.0776
ACGGAACC | 0.218
ACGACAAC | 0.366
AAGGACGT | 0.0897
ACCCATTC | -0.0208
ACGACGGG | 0.393
CCTTCCTC | -0.0948
CGGTAAAA | 0.228
AATCGCCC | -0.0815
CACGACCC | -0.0107
ACTAAACC | -0.00061
CATATACG | 0.445
AATTTTGA | 0.0335

Sequence | PBM E-score
AACGGCCT | 0.225
AGACGAGC | 0.211
ACGTAAAA | 0.243
AGCGTACC | 0.251
ATACGTGA | 0.171
AAGCTCGA | 0.0757
AGCCTAAC | -0.0712
ACCCCAGT | -0.0793
CGGCTCAC | -0.0852
GCGAACAC | 0.0536
ACTGGTAA | 0.0597
ACGAGTAG | 0.38
AAAAACGG | 0.13
CTCAACAG | -0.193
GCGTTCAA | 0.0639
CTACGAGA | 0.385
AGGACCCT | -0.235
CGTTACAA | 0.0964
AGTATGAC | 0.0876
GCTCGTAC | 0.486
ATCGATTG | 0.0987
ACCGAAGT | 0.207
GTGTATAA | -0.026
CACTGCTG | -0.147
AACGAGTT | 0.41

Sequence | PBM E-score
AACGACAT | 0.434
CCTTACGA | 0.383
TCACCAAA | 0.0237
AACCGTTA | 0.0731
TTACGAAA | 0.403
GGTTCGAC | 0.0422
GGACGGAA | -0.0866
TCGTAGCA | 0.419
ATGGTTCA | 0.0295
AGTCAATG | -0.0767
AAGTATAC | 0.255
ATATACCA | 0.0649
GCGAGCGA | 0.31
ACATCTAT | 0.0869
ACCGAGTG | 0.159
CCCGTAGC | 0.154
ACGTACGT | 0.245
CGTATCAA | 0.386
AACAGGTA | -0.0274
ATTCTCAG | -0.308
ACGACGCG | 0.407
CCGGAATC | -0.169
GTACGCGA | 0.327
GGCCCGGA | -0.142
ATGGGAGG | -0.116

Sequence | PBM E-score
ACTACTAG | -0.0821
GGAACGTA | 0.353
ACGACGAG | 0.38
ACGAGTAA | 0.396
CTTACGGA | 0.0416
GACGAGAC | 0.029
AACGGTTA | 0.27
GCGACGTA | 0.265
AAAATACG | 0.372
AGGCCGAC | -0.106
CGCCGTAC | 0.408
CACGTTTC | -0.0133
TAATCATA | -0.0103
TTAACGAA | 0.411
AGCGCTAT | -0.048
GGCTACCA | -0.2
CACTCGTC | 0.0448
ACGAAGCA | 0.378
AATTTGCT | -0.0782
